# Measured values published in the supplement of paper PMC10941209.
# A number with no mark means an inactive call.
# Tested on: Toxoplasma gondii RH 2F1 tachyzoites (intracellular in HFF)
# Test: parasite survival relative to DMSO control; higher = less antiparasitic activity, active = 20 or less
# Conditions: 1 µM; 72 h
# In short: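 Survival is the β-galactosidase-derived signal from intracellular Toxoplasma gondii RH-2F1 tachyzoites, expressed as a percentage of infected wells treated with DMSO. HFF cells (5 × 10^3 cells/well, 96-well plates) were infected with 5 × 10^3 parasites in D2 medium for 3 h and then treated with compound at 1 μM for 72 h at 37°C in 5% CO2. After lysis, CPRG was added and absorbance at 570 nm was read at 30 min, with 2 or more biological replicates.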
row,SMILES,parasite survival
1,CCN(CC)CCCC(C)Nc1ccnc2cc(Cl)ccc12 (stereo not given),70.6%
2,NC(=O)C(c1ccccc1)(c1ccccc1)[C@H]1CCCN(CCc2ccc3c(c2)CCO3)C1,67%
3,COC(=O)Nc1nc2cc([S+]([O-])c3ccccc3)ccc2[nH]1 (stereo not given),59.2%
4,CC(C)(C)c1cccc(-c2nc3cc(C(=N)N)ccc3[nH]2)c1O,50.5%
5,NC(=O)c1nccn([C@@H]2O[C@H](CO)[C@@H](O)[C@H]2O)c1=O,59.3%
6,Cc1nc(-c2ccc(C3N(C)c4ccc(F)cc4C(=O)N3c3ccccc3)s2)cs1 (stereo not given),59.2%
7,NS(=O)(=O)c1ccc(NC(=O)NC(c2ccccc2)c2ccccc2)cc1,32%
8,O=c1cc(Nc2ccc3ccccc3c2)[nH]c(=O)[nH]1,53.3%
9,NC(=O)c1cnc2ccc(S(=O)(=O)c3ccccc3)cc2c1Nc1ccc(O)cc1,43%
10,C[C@@H](c1nc(-c2ccc(C#N)cc2)cs1)[C@](O)(Cn1cncn1)c1ccc(F)cc1F,62.9%
11,Nc1nc(F)nc2c1ncn2[C@H]1O[C@@H](CO)[C@H](O)[C@@H]1O,30%
12,Cc1nc2ccc(Oc3ccccc3)cc2c2c1CCN2CCc1ccccc1,8.56% (active)
13,NC(=O)c1c(N)sc2c1CCCCC2,48.8%
14,CCc1cc(O)c(Oc2ccc(C(N)=O)cc2F)cc1F,71.5%
15,CC1(C)Cc2c(C#N)c(SCCc3ccccc3)nc(N3CCOCC3)c2CO1,39.6%
